Compound activity: PubChem BioAssay, National Center for Advancing Translational Sciences (NCATS)
Tau ThT inhib: qHTS for Inhibitors of Tau Fibril Formation, Thioflavin T Binding. recombinant tau K18 P301L, heparin-induced fibrillization, ThT fluorescence. Potency, µM (series often up to 57.4 µM), most hits filed as inhibitors. Microtubule-associated protein tau (Homo sapiens), P10636. hit rate 2.1% among 270,000; further: nearly all actives have a fitted effect of over 55% in size
Target sequence (P10636 561-689 P618L limits assumed): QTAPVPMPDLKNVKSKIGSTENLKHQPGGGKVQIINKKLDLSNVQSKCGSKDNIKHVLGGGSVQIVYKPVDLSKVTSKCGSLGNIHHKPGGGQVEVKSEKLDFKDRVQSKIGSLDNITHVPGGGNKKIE
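Fibril formation assay: tau K18 P301L at 15 uM with trace Alexa 594 label, heparin inducer 20 uM, pH 7 sodium acetate buffer, 37 C for 6 hr; endpoint ThT signal.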
Tau fluor counter: Counterscreen qHTS for Inhibitors of Tau Fibril Formation, Fluorescence Polarization; tau K18 P301L Alexa594 fluorescence, heparin fibrillization; Potency, µM (doses to about 57.7 µM); hit rate 0.93% among 280,000; further: nearly all actives have a fitted effect of over 55% in size
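Human tau K18 P301L (15 uM unlabeled, 0.24 uM Alexa 594-labeled) in 100 mM sodium acetate pH 7 with 20 uM heparin, 6 hr at 37 C. ThT 30 uM added, 1 hr ambient; Alexa 594 FP and total fluorescence read at 555/632 nm.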
PNC assembly inh: High Content Assay for Compounds that inhibit the Assembly of the Perinucleolar Compartment; activity change (PNC), negative = inhibition, % at 10 µM; hit rate 3.1% among 140,000; PC3M PTB-GFP, PNC prevalence imaging, 16 h; stronger effect = lower value;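 active means readout at or below -70, meaning at least 70% loss of cells showing the perinucleolar compartment, a nuclear body marking cancer cells; inconclusive means readout between -30 and a set limit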
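PC3M cells stably expressing PTB-GFP, 750–1000 cells/well, treated 16 h at 37 °C with compound (23 nl of library stock), in duplicate. After paraformaldehyde fixation and Hoechst stain, imaged at 20x; PNC prevalence scored by image analysis.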
Tau fibril FP: qHTS for Inhibitors of Tau Fibril Formation, Fluorescence Polarization; K18 P301L tau heparin fibrillization, Alexa594 FP, 6 h; Potency, µM (top dose mostly 57.7 µM), actives largely listed as inhibitors; hit rate 0.39% among 280,000; AID 1468, 2008; further: nearly all actives have a fitted effect of over 55% in size
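Human tau K18 […] P301L fragment, 15 uM unlabeled plus 0.24 uM Alexa 594-labeled tau (final), with compound and 20 uM heparin in 100 mM sodium acetate pH 7; 6 hr at 37 C, then Alexa 594 FP read.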
NPSR antagonist: qHTS Assay for Antagonists of the Neuropeptide S Receptor: cAMP Signal Transduction; CHO-NPSR cells, cAMP TR-FRET, antagonist mode; hit rate 1% among 220,000; Potency, µM (top dose mostly 38.3 µM), hits mostly inhibitors; further: nearly all actives have a fitted effect of over 50% in size
Target sequence (Q6W5P4 whole entry, looked up): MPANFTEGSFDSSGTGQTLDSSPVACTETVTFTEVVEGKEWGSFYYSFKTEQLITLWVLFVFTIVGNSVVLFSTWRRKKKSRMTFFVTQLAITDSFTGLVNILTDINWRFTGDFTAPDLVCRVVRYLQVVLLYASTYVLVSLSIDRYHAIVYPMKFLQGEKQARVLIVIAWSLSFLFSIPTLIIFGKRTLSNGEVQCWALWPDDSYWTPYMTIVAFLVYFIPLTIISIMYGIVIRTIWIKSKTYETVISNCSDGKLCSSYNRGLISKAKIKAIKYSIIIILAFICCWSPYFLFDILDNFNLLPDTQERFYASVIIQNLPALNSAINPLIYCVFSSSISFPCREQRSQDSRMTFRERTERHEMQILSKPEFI
KDM4E inh: qHTS Assay for Inhibitors of Human Jumonji Domain Containing 2E (JMJD2E); Lysine-specific demethylase 4E (Homo sapiens), B2RXH2; JMJD2E catalytic domain, FDH-coupled NADH fluorescence (FDH is formaldehyde dehydrogenase); Potency, µM (titrated, usually from 57.1 µM), hits mostly inhibitors; hit rate 1.6% among 230,000; AID 2147, 2009; active means well fitted inhibition curve with a large enough effect, not every such curve was filed as active; inconclusive means small, poorly fitted or top-dose-only effect, or another doubt; inactive means no such curve, though single readings can be large or run the other way; further: nearly all actives have a fitted effect of over 50% in size
Large screens that a line does not name were inactive; [ ] = dose if it differs, or a comment. The list is not random: actives were taken first. Their share in the collection is about 5.1%. Unless noted, the call rests on the fitted dose curve; in most records, active means well fitted curve in the direction sought with a large enough effect; inconclusive means small, poorly fitted or top-dose-only effect, or another doubt; inactive means no such curve, though single readings can be large; an effect the other way counts as inactive or inconclusive.

Cc1[nH][nH]c(=O)c1C(c1ccc(-c2ccc(Cl)cc2Cl)o1)c1c(C)[nH][nH]c1=O	Tau ThT inhib 11µM, Tau fibril FP inconclusive
CCOC(=O)c1ccc2nc(Nc3nc4ccc(F)cc4s3)sc2c1	Tau ThT inhib inconclusive, Tau fluor counter inconclusive, PNC assembly inh -107
COCCN1C=C2C(=O)C(C)(OC(=O)C3CCCC3)C(=O)C(c3ccccc3)=C2C=C1CCCC(=O)OC (stereo unspecified)	KDM4E inh inconclusive (no result: PNC assembly inh)
COc1cccc(C2CC(c3c(F)cccc3Cl)n3nc(N)nc3N2)c1 (stereo unspecified)	PNC assembly inh -110
Cc1ccc(C(=O)CNc2cccc([N+](=O)[O-])c2)cc1	Tau ThT inhib inconclusive (no result: PNC assembly inh)
Nc1nn(-c2ccccc2)c(N)c1N=Nc1ccccc1F	Tau ThT inhib 4.5µM, Tau fluor counter inconclusive, PNC assembly inh inconclusive
O=C(COc1ccccc1F)Nc1ccc2nc(SCC(=O)N3CCc4ccccc43)sc2c1	Tau ThT inhib inconclusive, Tau fibril FP inconclusive (no result: PNC assembly inh, NPSR antagonist, KDM4E inh)
COc1ccc(-c2noc(-c3ccccc3NC(=O)c3cc(OC)c(OC)c(OC)c3)n2)cc1	Tau ThT inhib inconclusive (no result: PNC assembly inh, NPSR antagonist, KDM4E inh)
Cc1cc(Nc2ccc(F)cc2F)nc(-n2nc(C)cc2C)n1	none (no result: PNC assembly inh, NPSR antagonist, KDM4E inh)
CCn1c(SCC(=O)N2CCN(c3ccccc3)CC2)nnc1-c1ccncc1	PNC assembly inh -100
CCOC(=O)C1=C(CS(=O)(=O)c2ccc(F)c(C)c2)NC(=O)NC1c1ccc(O)c(O)c1 (stereo unspecified)	PNC assembly inh inconclusive, KDM4E inh 14µM
O=C(CCc1ccc(S(=O)(=O)N2CCOCC2)cc1)N/N=C/c1ccc(F)cc1F	none (no result: PNC assembly inh)
COc1ccc(-c2nc3ccccc3n2Cc2ccc(C)cc2)cc1	PNC assembly inh -82.1, KDM4E inh inconclusive
O=C(/C=C/c1ccccc1Cl)N(Cc1ccccc1)C1CCS(=O)(=O)C1 (stereo unspecified)	none
O=C(Nc1ccc(-c2nc3ccccc3o2)cc1)c1ccc(N2CCOCC2)c([N+](=O)[O-])c1	Tau ThT inhib 2.82µM, Tau fluor counter inconclusive, Tau fibril FP inconclusive, NPSR antagonist inconclusive
CCOC(=O)Nc1ccc2c(c1)Nc1ccccc1S2	Tau ThT inhib 7.9µM, Tau fluor counter 14µM[quencher]
COc1ccc(C2C(C(=O)Nc3cccnc3)=C(C)Nc3nc(-c4cccs4)nn32)cc1OC (stereo unspecified)	PNC assembly inh -108
Cc1cc(NC(=S)NC(=O)/C=C/c2ccc(S(=O)(=O)N3CCOCC3)cc2)ccc1Br	Tau ThT inhib inconclusive, Tau fibril FP inconclusive (no result: PNC assembly inh)
CC(C)NC(=O)Cn1nnc(-c2ccc(Cl)cc2)n1	Tau ThT inhib 25µM, Tau fluor counter inconclusive, Tau fibril FP inconclusive
CCCCCCC#CC1C=CC(OC(=O)OCC)C(COC(=O)OCC)O1 (stereo unspecified)	Tau ThT inhib inconclusive, Tau fibril FP inconclusive (no result: PNC assembly inh, NPSR antagonist, KDM4E inh)
Cc1ccc(C(=O)CSc2ncnc3sc4c(c23)CCC(C)C4)cc1 (stereo unspecified)	PNC assembly inh -118.9
CCOc1ncccc1C(=O)Nc1ccc(F)cc1	none (no result: PNC assembly inh)
O=C(NCCO)C(=O)NCC1OCCCN1S(=O)(=O)c1cccs1 (stereo unspecified)	PNC assembly inh -80
CCN(CC)c1ccc2cc(C(N)=O)c(=O)oc2c1	Tau ThT inhib inconclusive, PNC assembly inh -105
O=C(Nc1ccc(F)cc1)c1cccnc1NCCc1ccccc1	Tau fluor counter inconclusive, Tau fibril FP 12.6µM, KDM4E inh inconclusive
CN(C)S(=O)(=O)c1cccc(C(=O)Nc2cc(Cl)cc(Cl)c2)c1	Tau fluor counter inconclusive, PNC assembly inh inconclusive, Tau fibril FP inconclusive
C=CCn1c(CNc2ccccc2)nnc1SCC(=O)N/N=C/c1ccc(O)cc1O	PNC assembly inh inconclusive, KDM4E inh 22µM
O=C1NC2=C(C(=O)c3ccccc32)C(c2ccccc2)N1 (stereo unspecified)	Tau ThT inhib 22.4µM, Tau fibril FP inconclusive
COc1ccc(-n2nc(C(=O)NCCc3ccc(Cl)cc3)c3c4ccccc4n(C)c3c2=O)cc1	none (no result: PNC assembly inh, NPSR antagonist, KDM4E inh)
CC(CCC#N)[N+](=O)[O-] (stereo unspecified)	none (no result: PNC assembly inh, NPSR antagonist)
CCOC(=O)c1c(C)[nH]c(C2=NNC(=Nc3ccc(OCC)cc3)SC2)c1C	Tau ThT inhib 14.1µM, Tau fluor counter inconclusive, Tau fibril FP inconclusive
O=[N+]([O-])c1ccc(N/N=C/c2ccc(O)c(O)c2O)c(S(=O)(=O)N2CCOCC2)c1	Tau ThT inhib 4µM, Tau fluor counter inconclusive, Tau fibril FP 10µM, KDM4E inh 7.9µM (no result: PNC assembly inh)
COc1ccc(Nc2nc(-c3cccc([N+](=O)[O-])c3)nc3ccccc23)c(OC)c1	Tau fluor counter inconclusive, Tau fibril FP inconclusive
COc1ccc2c(c1)C(=O)[C@H](OC(=O)NCCc1ccc(OC)c(OC)c1)[C@@H](c1ccc(OC)c(Br)c1)O2	none (no result: PNC assembly inh, NPSR antagonist)
Cc1ccnc(N/N=C/c2ccco2)n1	none
COc1ccc(Cl)cc1NC(=S)NCCc1c[nH]c2ccccc12	Tau ThT inhib inconclusive, Tau fluor counter 22µM[quencher], NPSR antagonist inconclusive
CC(=O)c1cccc(-n2nnnc2SCC(=O)Nc2ccccc2N2CCCCC2)c1	PNC assembly inh -106, NPSR antagonist inconclusive
COc1cc(/C=C2\CC/C(=C\c3cc(OC)c(OC)c(OC)c3)C2=O)cc(OC)c1OC	PNC assembly inh inconclusive
O=C1NC(c2ccccc2)(C(F)(F)F)C(=O)N1Cc1cccnc1 (stereo unspecified)	PNC assembly inh -85
C=CCNc1nc(Nc2ccc([N+](=O)[O-])cc2)nc(N2CCCC2)n1	Tau ThT inhib inconclusive, Tau fluor counter inconclusive (no result: PNC assembly inh)
